# Activity calls are given as the source filed them.
# Tests used:
# [1] = E. coli DRC41 culture turbidity changes, primary screen, E. coli filamentation inducer project, strain DRC41, OD650, 48 h (AID 1152);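 further: E. coli MC1000 strain DRC41 lacking acrAB efflux pump and sulA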; settings: E. coli DRC41 (acrAB sulA), higher = more signal, called active from +8 up or from −8 down
# [2] = small-molecule binders of probe aLefty1, primary screen, biochemical, small-molecule microarray, 635/667 nm fluorescence (AID 1153); settings: higher = more signal;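 further: score merges spot fluorescence with signal-to-noise ratio from the scanned slide images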
# [3] = PSAC antagonists in infected red cells, primary screen, cell-based, P. falciparum Indochina, OD700, 1 h (AID 1154); settings: P. falciparum Indochina infected RBC osmotic lysis, higher = more signal, called active from +8 up or from −8 down
# [4] = PSAC antagonists in infected red cells, primary screen, cell-based, P. falciparum Indochina, OD700, 2 h (AID 1155);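 further: lysis reports solute entry through the parasite surface anion channel PSAC; channel blockers reduce lysis of infected cells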; settings: P. falciparum Indochina infected erythrocytes, osmotic lysis OD700; higher = more signal, called active from +8 up or from −8 down
# [5] = osmotic lysis modulators in infected erythrocytes, primary screen, PSAC antagonist project, cell-based, P. falciparum Indochina, OD700, 3 h (AID 1156); settings: higher = more signal, called active from +8 up or from −8 down
# [6] = PSAC antagonists in infected red cells, primary screen, cell-based, P. falciparum Indochina, OD700, 18 h (AID 1157); settings: P. falciparum Indochina infected erythrocytes, osmotic lysis OD700, 18 h; higher = more signal, called active from +8 up or from −8 down
# [7] = modulators of S6 phosphorylation in cells, primary screen, cell-based, A549, cytoblot, luminescence, serum-stimulated (AID 1158); settings: A549 phospho-S6 cytoblot, 5 h, higher = more signal;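 further: serum-stimulated A549 lung adenocarcinoma cells; signal is phosphorylated S6 detected by cytoblot immunostaining with HRP secondary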
# [8] = biological target: NADPH oxidase 2 (Homo sapiens) (UniProt P04839); assay: NOX2-dependent H2O2 signal modulators, primary screen, NOX inhibitor project, cell-based, HEK293-NOX2, PMA-stimulated, Amplex Red fluorescence (AID 1159); settings: 45 min, higher = more signal, called active from +8 up or from −8 down; further: test concentration not given here
# [9] = biological target: NADPH oxidase 4 (Homo sapiens) (UniProt Q9NPH5); assay: NOX4-dependent H2O2 signal modulators, primary screen, NOX inhibitor project, cell-based, HEK293-NOX4, tetracycline-induced, Amplex Red fluorescence (AID 1160); settings: 45 min, higher = more signal, called active from +8 up or from −8 down
# [10] = biological target: NADPH oxidase 5 (Homo sapiens) (UniProt Q96PH1); assay: NOX5-dependent H2O2 signal modulators, primary screen, NOX inhibitor project, cell-based, HEK293-NOX5, Amplex Red fluorescence (AID 1161); settings: HEK293-NOX5, ionomycin, 45 min, higher = more signal
# [11] = A549 cell viability effects, profiling panel, calcein-AM fluorescence, 48 h, basal (AID 1162); settings: higher = more signal; further: test concentration not given here
# [12] = adipocyte viability effects, profiling panel, cell-based, 3T3-L1 adipocytes, calcein-AM fluorescence, 48 h, basal (AID 1163); settings: 3T3-L1 adipocytes viability, higher = more signal; further: test concentration not given here
# [13] = HepG2 cell viability effects, profiling panel, calcein-AM fluorescence, 48 h, basal (AID 1164); settings: higher = more signal; further: test concentration not given here
# [14] = MM1S cell viability effects, profiling panel, calcein-AM fluorescence, 48 h, basal (AID 1165); settings: higher = more signal;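 further: viability of MM1S multiple myeloma cells under basal unstimulated conditions; test concentration not given here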
# [15] = basal RPMI8226 viability, no added stimulus, profiling panel, cell-based, calcein-AM fluorescence, 48 h, PK04 Diversity Set (AID 1166); settings: RPMI8226 myeloma viability, higher = more signal;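 further: cells grown under basal conditions without added stimulus; test concentration not given here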
# [16] = basal HepG2 mitochondrial membrane potential changes, profiling panel, cell-based, JC-1 fluorescence, 24 h, 100 nL compound (AID 1167); settings: higher = more signal; further: test concentration not given here
# [17] = basal 3T3-L1 adipocyte mitochondrial potential changes, profiling panel, cell-based, JC-1 fluorescence, 3T3-L1 adipocytes, 24 h, 100 nL compound (AID 1168); settings: JC-1 mitochondrial fluorescence, higher = more signal, called active from +8 up or from −8 down; further: test concentration not given here
# [18] = basal RPMI8226 mitochondrial membrane potential changes, profiling panel, cell-based, JC-1 fluorescence, 24 h, 100 nL compound (AID 1169); settings: RPMI8226 myeloma, JC-1 mitochondrial potential fluorescence, higher = more signal; further: test concentration not given here
# [19] = basal MM1S mitochondrial membrane potential changes, profiling panel, cell-based, JC-1 fluorescence, 24 h, 100 nL compound (AID 1170); settings: higher = more signal; further: test concentration not given here
# [20] = A549 lung cancer cell viability effects, profiling panel, resazurin fluorescence, 24 h, PK04 Diversity Set (AID 1171); settings: higher = more signal, called active from +8 up or from −8 down; further: test concentration not given here
# Chain of NADPH oxidase 5 (Homo sapiens) (Q96PH1 whole entry, looked up): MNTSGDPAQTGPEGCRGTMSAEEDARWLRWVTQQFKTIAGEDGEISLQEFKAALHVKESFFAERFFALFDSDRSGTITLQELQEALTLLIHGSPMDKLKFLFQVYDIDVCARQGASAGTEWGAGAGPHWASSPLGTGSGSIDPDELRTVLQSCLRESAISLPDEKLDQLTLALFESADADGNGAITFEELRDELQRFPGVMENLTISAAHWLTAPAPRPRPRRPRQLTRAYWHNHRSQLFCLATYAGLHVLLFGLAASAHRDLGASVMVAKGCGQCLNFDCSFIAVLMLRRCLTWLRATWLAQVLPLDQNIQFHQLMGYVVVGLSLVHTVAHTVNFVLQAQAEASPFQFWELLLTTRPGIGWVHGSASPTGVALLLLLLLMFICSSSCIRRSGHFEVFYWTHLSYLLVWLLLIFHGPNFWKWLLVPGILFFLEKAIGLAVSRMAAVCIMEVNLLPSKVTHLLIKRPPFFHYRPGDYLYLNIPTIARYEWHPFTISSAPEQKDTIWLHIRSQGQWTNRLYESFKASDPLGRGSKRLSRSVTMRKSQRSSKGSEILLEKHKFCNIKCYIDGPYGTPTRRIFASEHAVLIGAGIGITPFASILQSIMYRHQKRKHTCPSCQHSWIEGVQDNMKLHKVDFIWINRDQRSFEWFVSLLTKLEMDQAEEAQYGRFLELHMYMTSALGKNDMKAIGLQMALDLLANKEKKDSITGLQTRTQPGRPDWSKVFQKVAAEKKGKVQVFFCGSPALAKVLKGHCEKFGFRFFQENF
# Chain of NADPH oxidase 4 (Homo sapiens) (Q9NPH5 whole entry, looked up): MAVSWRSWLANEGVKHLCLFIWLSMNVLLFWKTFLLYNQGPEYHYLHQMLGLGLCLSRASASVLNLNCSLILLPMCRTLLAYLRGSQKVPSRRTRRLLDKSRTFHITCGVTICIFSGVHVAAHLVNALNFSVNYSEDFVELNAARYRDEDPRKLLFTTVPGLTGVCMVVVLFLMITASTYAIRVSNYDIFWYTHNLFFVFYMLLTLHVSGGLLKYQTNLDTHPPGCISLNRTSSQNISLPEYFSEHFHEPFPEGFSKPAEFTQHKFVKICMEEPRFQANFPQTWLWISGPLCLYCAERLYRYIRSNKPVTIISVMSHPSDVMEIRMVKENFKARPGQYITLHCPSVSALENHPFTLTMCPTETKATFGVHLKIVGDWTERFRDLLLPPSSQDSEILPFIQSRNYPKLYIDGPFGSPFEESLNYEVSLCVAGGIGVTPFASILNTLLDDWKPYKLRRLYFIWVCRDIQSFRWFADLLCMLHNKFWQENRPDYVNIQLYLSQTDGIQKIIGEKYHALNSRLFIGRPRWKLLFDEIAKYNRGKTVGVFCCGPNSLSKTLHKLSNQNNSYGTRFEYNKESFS
# Chain of NADPH oxidase 2 (Homo sapiens) (P04839 whole entry, looked up): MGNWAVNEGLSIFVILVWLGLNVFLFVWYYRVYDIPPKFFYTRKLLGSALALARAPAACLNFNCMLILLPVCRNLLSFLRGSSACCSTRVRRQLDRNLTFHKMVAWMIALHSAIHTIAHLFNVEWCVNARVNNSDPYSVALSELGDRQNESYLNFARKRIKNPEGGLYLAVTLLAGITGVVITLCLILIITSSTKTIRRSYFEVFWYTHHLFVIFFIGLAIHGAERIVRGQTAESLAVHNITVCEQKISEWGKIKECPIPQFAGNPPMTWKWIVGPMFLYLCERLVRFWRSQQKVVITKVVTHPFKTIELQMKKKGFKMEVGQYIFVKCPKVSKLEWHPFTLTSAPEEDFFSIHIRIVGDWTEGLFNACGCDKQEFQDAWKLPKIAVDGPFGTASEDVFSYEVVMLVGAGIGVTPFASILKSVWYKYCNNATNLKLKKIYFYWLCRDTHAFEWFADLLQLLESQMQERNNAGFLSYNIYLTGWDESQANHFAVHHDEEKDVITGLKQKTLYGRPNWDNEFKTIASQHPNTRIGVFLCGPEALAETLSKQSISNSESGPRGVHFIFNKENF
Compound,z-score [1],composite z-score [2],z-score [3],z-score [4],z-score [5],z-score [6],z-score [7],z-score [8],z-score [9],z-score [10],z-score [11],z-score [12],z-score [13],z-score [14],z-score [15],z-score [16],z-score [17],z-score [18],z-score [19],z-score [20]
Cc1ccc(F)cc1S(=O)(=O)N[C@@H]1CCN(Cc2ccc(OC(C)C)cc2)C1,-19.2 (active),-0.186,2.14 (inactive),0.45 (inactive),-0.11 (inactive),0.673 (inactive),-0.157,-0.681 (inactive),-0.987 (inactive),-1.62,0.0197,-0.382,-0.867,-2.58,-0.974,-1.41,0.0582 (inactive),0.0721,-1.87,-0.26 (inactive)
CCCCC(CC)C(O)C1C=CC2C(=O)N(c3ccccc3)C(=O)C2N1Nc1ccc([N+](=O)[O-])cc1 (stereo not given),-0.999 (inactive),0.602,3.19 (inactive),0.724 (inactive),0.369 (inactive),0.487 (inactive),-0.429,-0.441 (inactive),-1.6 (inactive),-1.33,-0.561,-0.0969,-0.919,-0.41,-1.1,-1.74,-1.56 (inactive),0.349,-1.03,-0.451 (inactive)
[N-]=[N+]=Nc1ccccc1[C@@H]1OC(c2ccc(OCCCO)cc2)=N[C@]1(CCS(=O)(=O)c1ccccc1)C(=O)NCCN1CCOCC1,0.0992 (inactive),0.417,27.4 (active),20.8 (active),1.9 (inactive),0.667 (inactive),1.12,-3.49 (inactive),-0.729 (inactive),-1.84,0.652,1.37,-0.229,0.351,-1.58,0.0652,-0.783 (inactive),-0.465,-1.2,0.465 (inactive)
CCOC(=O)C1=CC[C@@H](c2ccccc2)N(S(=O)(=O)c2ccc(C)cc2)C1,-1.46 (inactive),0.638,2.45 (inactive),0.596 (inactive),0.517 (inactive),0.509 (inactive),-0.506,-0.0336 (inactive),-1.44 (inactive),-1.63,-0.747,-0.384,-0.165,-1.22,-1.62,0.546,-1.07 (inactive),0.84,-0.977,-0.145 (inactive)
O=C1C[C@@](C(=O)NCC(F)(F)F)(c2ccc([N+](=O)[O-])cc2)[C@@H](c2ccc(CO)cc2)N1C1CCCCC1,-0.0786 (inactive),0.517,1.18 (inactive),-0.105 (inactive),1.29 (inactive),-0.0879 (inactive),-0.429,0.166 (inactive),0.24 (inactive),0.104,-0.113,-1.03,0.268,-1.34,0.258,0.0995,-1.12 (inactive),0.685,0.0421,0.423 (inactive)
CC(CO)N1C(=O)[C@@H]2C3C(=O)OCCC/C=C\[C@H]3OC23C=CCN(Cn2nnc4ccccc42)C(=O)[C@@H]13 (stereo not given in full),0.822 (inactive),-0.0035,1.03 (inactive),0.132 (inactive),2.14 (inactive),0.502 (inactive),0.282,1.32 (inactive),0.193 (inactive),2.03,0.0034,-0.126,0.789,1.76,0.285,0.567,0.425 (inactive),0.222,-1.33,-0.0257 (inactive)
COC(=O)[C@@]1(Cc2ccc(F)cc2)[C@H]2c3cc(C(=O)N4CCCC4)n(CCF)c3C[C@H]2CN1C(=O)c1ccccc1,-0.379 (inactive),2.02,6.17 (inactive),0.237 (inactive),0.423 (inactive),0.715 (inactive),0.563,0.6 (inactive),-0.248 (inactive),-0.159,-0.719,0.251,0.426,-1.04,-0.374,1.98,-0.000991 (inactive),-0.0725,0.26,0.763 (inactive)
COC(=O)[C@@]1(Cc2ccc(OC)cc2)[C@H]2c3cc(C(=O)N(C)C)n(CCc4c[nH]c5ccc(O)cc45)c3C[C@H]2CN1C(=O)c1ccccc1,-1.58 (inactive),0.825,4.25 (inactive),1.25 (inactive),0.396 (inactive),1.23 (inactive),0.092,0.689 (inactive),0.0624 (inactive),1.14,-1.66,-0.737,0.197,-1.98,-1.32,0.941,-0.966 (inactive),-0.564,-1.37,-1.33 (inactive)
CC=CC(O)C1C=CC2C(=O)N(C)C(=O)C2N1N1CCCCC1 (stereo not given),-1.81 (inactive),-0.0359,0.974 (inactive),1.18 (inactive),-0.343 (inactive),0.801 (inactive),-1.01,-0.605 (inactive),-0.473 (inactive),-1.96,-0.0516,-2.06,-0.843,-0.714,-0.922,-1.52,-1.36 (inactive),-0.615,-0.00172,-0.232 (inactive)
C=CCN1C(=O)[C@@]2(CCC(=O)OC(C)(C)C)N=C(c3ccc(OCCCO)cc3)O[C@H]2c2ccccc21,0.46 (inactive),0.466,36.7 (active),36.3 (active),3.79 (inactive),13.2 (active),0.0444,-2.82 (inactive),0.413 (inactive),-0.917,-1.22,0.28,-2.35,-3.59,-3.97,-1.62,2.8 (inactive),-1.19,-2.57,-1.66 (inactive)
C=CCOC(=O)[C@@H]1[C@H]2C(=O)O[C@H](c3ccccc3)[C@H](c3ccccc3)N2[C@H](c2ccc(OCCOC(=O)[C@H]3C[C@H]4C(=O)N[C@@H](CCCCN(C)C)C(=O)N4[C@H]3c3cccc(OCCO)c3)cc2)[C@@]12C(=O)Nc1ccc(I)cc12,-0.142 (inactive),0.0665,1.19 (inactive),1.16 (inactive),-1.08 (inactive),0.865 (inactive),-0.714,1.53 (inactive),1.18 (inactive),1.29,0.0169,-0.859,-0.102,-0.671,-0.654,-0.89,1.12 (inactive),-0.374,-1.19,-0.299 (inactive)
C=CCOC(=O)[C@@H]1[C@H]2C(=O)O[C@H](c3ccccc3)[C@H](c3ccccc3)N2[C@H](c2ccc(OCCOC(=O)[C@H]3C[C@H]4C(=O)N[C@@H](CC(C)C)C(=O)N4[C@H]3c3ccc(O)cc3)cc2)[C@@]12C(=O)Nc1ccc(I)cc12,0.715 (inactive),0.0278,2.42 (inactive),1.47 (inactive),0.946 (inactive),0.792 (inactive),0.171,1.75 (inactive),1.66 (inactive),1.36,0.15,0.325,1.02,0.38,1.08,-0.227,3.06 (inactive),-0.952,-0.838,-0.0756 (inactive)
COCCCNC(=O)[C@@]1(Sc2ccc(C)cc2)CC(=O)N(C2Cc3ccccc3C2)[C@@H]1c1ccc(CO)cc1I,-0.713 (inactive),-0.0366,4.51 (inactive),0.427 (inactive),-0.23 (inactive),-0.0133 (inactive),0.224,2.2 (inactive),-1.15 (inactive),1.23,-0.126,-0.175,-0.65,-2.45,-2.27,-0.188,-0.0568 (inactive),-0.294,-1.34,-0.3 (inactive)
O=C1OCC=C[C@H]2OC34C=CCN(c5ccc(Cl)cc5)C(=O)[C@H]3N(CCCCCO)C(=O)[C@@H]4[C@@H]12 (stereo not given in full),0.553 (inactive),0.0927,2.47 (inactive),0.622 (inactive),0.871 (inactive),0.502 (inactive),-0.646,1.95 (inactive),0.525 (inactive),2.87,-0.746,0.699,-0.231,0.733,0.707,-0.26,0.37 (inactive),0.536,1.35,-0.283 (inactive)
Cc1ccc(S[C@]2(C(=O)NCC(F)(F)F)CC(=O)N(Cc3ccccc3)[C@@H]2c2ccc(CO)cc2)cc1,-0.009 (inactive),0.0413,1.6 (inactive),-0.821 (inactive),1.56 (inactive),-1.73 (inactive),1.98,-0.599 (inactive),0.488 (inactive),-1.68,0.149,0.787,-0.479,0.0646,-1.28,0.0177,-0.291 (inactive),0.871,-0.686,0.42 (inactive)
O=C1O[C@@H](c2ccccc2)[C@@H](c2ccccc2)N2[C@@H](c3ccccc3OCCO)[C@]3(C(=O)Nc4ccc(C#CC5=CCCCC5)cc43)[C@@H](C(=O)NC[C@H](O)c3ccccc3)[C@H]12,2 (inactive),0.277,0.996 (inactive),0.526 (inactive),-2.18 (inactive),0.0195 (inactive),0.581,1.74 (inactive),1.1 (inactive),2.55,-1.37,1.68,-3.07,-3.25,-4.07,-2.4,2.81 (inactive),-0.664,-2,-1.46 (inactive)
Cc1ccc(S[C@]2(C(=O)NCCN3CCOCC3)CC(=O)N(Cc3ccccc3C(F)(F)F)[C@@H]2c2ccc(CO)cc2I)cc1,0.0143 (inactive),0.114,4.93 (inactive),0.636 (inactive),2.03 (inactive),0.278 (inactive),0.155,2.82 (inactive),-0.659 (inactive),1.61,-0.209,-0.292,-0.695,-2.85,-2.15,-0.178,-1.03 (inactive),-0.793,-2.36,0.683 (inactive)

# From PubChem BioAssay
